Screening data: PubChem, The Scripps Research Institute Molecular Screening Center
MITF inh: inhibitors of human MITF. inhibition, % at 2.6 µM. 650,000 compounds, 0.91% hits. O75030. AlphaScreen MITF homodimerization, bead proximity signal. AID 1259374; in the data active = inhibition above about 50%;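 note: 0% = vehicle wells with protein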
GPR151 activ: activates the human receptor GPR151; AID 1508602; activation, % at 11.2 µM; Q8TDV0; PathHunter beta-arrestin GPR151 cells, luminescence; 650,000 compounds, 1% hits; in the data active = activation above about 4.9%;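 note: 0% = median of compound wells and 100% = cells with positive control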
Target sequence (Q8TDV0 whole entry, looked up): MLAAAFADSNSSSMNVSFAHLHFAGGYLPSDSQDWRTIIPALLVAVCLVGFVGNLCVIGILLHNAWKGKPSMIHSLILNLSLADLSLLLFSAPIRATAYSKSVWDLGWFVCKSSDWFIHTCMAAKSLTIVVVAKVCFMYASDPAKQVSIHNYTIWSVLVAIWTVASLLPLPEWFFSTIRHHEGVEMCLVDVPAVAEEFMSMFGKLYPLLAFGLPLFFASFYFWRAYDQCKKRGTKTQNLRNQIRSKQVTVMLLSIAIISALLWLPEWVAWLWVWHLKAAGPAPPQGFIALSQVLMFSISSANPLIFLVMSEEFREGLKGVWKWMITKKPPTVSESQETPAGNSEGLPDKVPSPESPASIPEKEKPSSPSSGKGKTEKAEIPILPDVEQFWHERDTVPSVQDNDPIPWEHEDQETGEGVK
TEAD-YAP block: TEAD-YAP interaction inhibition. HEK-TIYL cells, TEAD-Gal4/YAP UAS-luciferase luminescence. inhibition, % at 9.12 µM. 640,000 compounds, 1.4% hits; in the data active = inhibition above about 32%;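 note: 0% = median of test compound wells and 100% = reference inhibitor wells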
FBW7 act: human FBW7 E3 ligase activation, primary screen; AlphaScreen FBW7–phospho-cyclin E peptide binding, activator screen; normalized activity (activation), % at 26.1 µM; 650,000 compounds, 0.13% hits; in the data active = normalized activity above about 1.9%;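 note: purified mutant Fbw7 with reduced substrate affinity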
MITF inh conf: confirmation of human MITF inhibitors; shares compounds with MITF inh; AlphaScreen MITF homodimerization, biotin/His-MITF beads; inhibition, % at 2.6 µM; 4,700 compounds, 16% hits; AID 1259372;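 active = inhibition above a cutoff derived from the DMSO control wells, cut at about 28% in these data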;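 note: 0% = MITF dimer wells with DMSO only; inhibitors lower the bead chemiluminescence by keeping MITF from dimerizing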
AS interf ctr: counter-screen: compounds optically interfering with AlphaScreen; shares compounds with MITF inh; LysRS AlphaScreen counterscreen, signal interference, triplicate; inhibition, % at 2.6 µM; 4,700 compounds, 7.6% hits; AID 1259376;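 active = inhibition above a cutoff derived from the DMSO control wells, cut at about 30% in these data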
Active calls of the source: *. The list is not random: actives were taken first. Their share in the collection is about 3.4%.

For COc1ccccc1CN1CCN(Cc2ccccc2C(F)(F)F)CC1 the results were MITF inh 70*, GPR151 activ -2, TEAD-YAP block 9, FBW7 act 0, MITF inh conf -7 and AS interf ctr 1.
`Cc1nc(C)n(C(C)CC(=O)N2CCC3(CC2)NC(=O)c2cccnc2N3C)n1` (stereo unspecified) gave MITF inh 6, GPR151 activ 1, TEAD-YAP block -3 and FBW7 act 0.
CCN1CCN(CC(=O)N/N=C/c2ccc(N(C)C)cc2)CC1 was read as MITF inh 52*, GPR151 activ 1, TEAD-YAP block 2, FBW7 act 0, MITF inh conf 26 and AS interf ctr 6.
O=C1c2cccnc2C(=O)N1c1ccc(N2C(=O)c3cccnc3C2=O)c(Cl)c1 was read as MITF inh 70*, GPR151 activ -1, TEAD-YAP block -2, FBW7 act -1, MITF inh conf 19 and AS interf ctr 31*.
`O=c1oc2ccc3ccccc3c2cc1-c1cn2c(n1)sc1cc(Cl)ccc12` gave MITF inh 1, GPR151 activ 1, TEAD-YAP block 6 and FBW7 act 0.
`Cc1ccccc1NC(=O)Nc1ccccc1C` gave MITF inh -10, GPR151 activ 1, TEAD-YAP block -11 and FBW7 act 0.
Screening Clc1ccccc1CN1CCN(C2C3CC4CC(C3)CC2C4)CC1 (stereo unspecified) returned MITF inh 75*, GPR151 activ 1, TEAD-YAP block 3, FBW7 act 0, MITF inh conf 12 and AS interf ctr 15.
For Cc1cc(Br)ccc1OCCOCCN1CCN(C)CC1 the results were MITF inh 57*, GPR151 activ 1, TEAD-YAP block -7, FBW7 act 0, MITF inh conf -1 and AS interf ctr 2.
`CCN(CC)c1ccc(C2C(C(=O)Nc3ccc(Br)cn3)=C(C)NC3=C2C(=O)CCC3)cc1` (stereo unspecified) gave MITF inh 4, GPR151 activ -1, TEAD-YAP block -7 and FBW7 act 0.
Screening CCC(C)c1ccccc1OCCOCCN1CCOCC1 (stereo unspecified) returned MITF inh 76*, GPR151 activ 0, TEAD-YAP block 5, FBW7 act 0, MITF inh conf -9 and AS interf ctr -5.
Cn1cnnc1-c1ccc(Nc2nccc(-c3cccc(Nc4ccccc4)c3)n2)cc1 was read as MITF inh 9, GPR151 activ -2, TEAD-YAP block 2 and FBW7 act 1.
`O=[N+]([O-])c1nn(-c2cccc(Cl)c2)n(O)c1=NC1CCCCC1` gave MITF inh 56*, GPR151 activ -1, TEAD-YAP block 5, FBW7 act -1, MITF inh conf 15 and AS interf ctr 14.
CC1CCCC(NC(=O)CN(C)S(=O)(=O)c2cccc3cccnc23)C1C (stereo unspecified) was read as MITF inh 64*, GPR151 activ 0, TEAD-YAP block -4, FBW7 act 1, MITF inh conf 10 and AS interf ctr 10.
`CC(=O)Oc1ccc2c(c1)O/C(=C\c1ccccc1Cl)C2=O` gave MITF inh -3, GPR151 activ 1, TEAD-YAP block 6 and FBW7 act 0.
For Cc1csc(=Nc2ccccc2F)n1/N=C/c1ccsc1 the results were MITF inh 10, GPR151 activ -2, TEAD-YAP block -12 and FBW7 act 0.
`COc1ccc(OC)c(CN(CCCN(C)C)CCCN(C)C)c1` gave MITF inh 59*, GPR151 activ 0, TEAD-YAP block -7, FBW7 act 0, MITF inh conf -11 and AS interf ctr -6.
For CCN(CCC(=O)Nc1ccc(F)cc1)Cc1ccccc1 the results were MITF inh 4, GPR151 activ -1, TEAD-YAP block 4 and FBW7 act 0.
For c1cc(CN2CCN(Cc3ccc4c(c3)OCO4)CC2)co1 the results were MITF inh 66*, GPR151 activ -1, TEAD-YAP block -3, FBW7 act 0, MITF inh conf 1 and AS interf ctr 9.
`Cc1nc(NCc2c(C)nn(C)c2Cl)sc1-c1ccn(CCc2cccs2)n1` gave MITF inh -6, GPR151 activ 2, TEAD-YAP block -7 and FBW7 act 0.
Screening c1cc(-c2ccc3cnc(Nc4ccc(-n5cnc(N6CCOCC6)n5)cc4)nc3c2)cs1 returned MITF inh 22, GPR151 activ 0, TEAD-YAP block -6 and FBW7 act 0.
For CCOc1cc(-c2cc(OCC)c3c(C)oc(C)c3c(=O)c2)ccc1O the results were MITF inh -7, GPR151 activ 0, TEAD-YAP block -7 and FBW7 act 0.
